{
  "source": "PubChem BioAssay (NCI)",
  "note": "About 79,000 compounds went through this panel and 15% of them were active in at least one assay; those are over-represented in the sample as a whole. Values without a mark were called inactive. Cut-off read from the data, not from the text of the source: active = growth inhibition above about 70%; inactive = the rest.",
  "data": [
    {"experiment": "NCI Yeast Anticancer Drug Screen. Data for the sgs1 mgt1 strain (AID 161);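 note: 0% = growth of cultures given vehicle only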", "details": "S. cerevisiae sgs1 mgt1 strain, at 50.0 µM, hits give high values", "how_it_was_run": "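Inhibition of yeast growth, normalised to vehicle-treated controls, is reported for a strain bearing genetic alterations in DNA damage repair.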", "units": {"growth inhibition": "%"}, "values": [
      {"smiles": "Cc1oc2nc(N(C)C)nc(Cl)c2c1C", "growth inhibition": 8.25},
      {"smiles": "CCn1c2ccc([N+](=O)[O-])cc2c2c([N+](=O)[O-])c(NC=O)ccc21", "growth inhibition": -4.55},
      {"smiles": "O=C(Nc1ccc(S(=O)(=O)Nc2nccs2)cc1)c1cccnc1Nc1cccc(Cl)c1", "growth inhibition": 22.2},
      {"smiles": "COc1cc(CC(=O)O)ccc1O", "growth inhibition": -26.7},
      {"smiles": "O=C(Nc1ccc(I)cc1)c1ccc([N+](=O)[O-])cc1", "growth inhibition": -5.05},
      {"smiles": "CC1CN=C(N(C(=O)Nc2ccc(F)c(Cl)c2)c2ccccc2)S1", "note": "(stereo not given)", "growth inhibition": -12.3},
      {"smiles": "Cc1cc(CC(N)C(=O)O)ccc1O", "note": "(stereo not given)", "growth inhibition": -6},
      {"smiles": "Cc1cccc(NC(=S)NC2CCCCC2)c1", "growth inhibition": -3.1},
      {"smiles": "Cc1cccc2c1C1C(CC2=O)C(=O)c2ccccc2C1C", "note": "(stereo not given)", "growth inhibition": 3.5},
      {"smiles": "Nc1ccc2c(c1)Cc1cc(O)ccc1-2", "growth inhibition": 1.45},
      {"smiles": "CCCCS(=O)(=O)N(CCC)CCC", "growth inhibition": 5.25},
      {"smiles": "Cc1cc(C)c(C2CNCc3cc4c(cc32)CNCC4c2c(C)cc(C)cc2C)c(C)c1", "note": "(stereo not given)", "growth inhibition": -46},
      {"smiles": "N#Cc1nc(C(O)c2ccccc2)oc1N", "note": "(stereo not given)", "growth inhibition": -7.05},
      {"smiles": "C/C=C/c1ccc(OC(C)C(=O)c2ccc3c(c2)OCO3)c(OC)c1", "note": "(stereo not given)", "growth inhibition": 8.8},
      {"smiles": "NC1=Nc2ncccc2C(=O)NN1", "growth inhibition": 8.1},
      {"smiles": "CC1CC(=O)CC[C@@H]1OCc1ccccc1", "note": "(stereo not given in full)", "growth inhibition": -5.05},
      {"smiles": "COC(=O)C1=C(C(=O)OC)C23CC4CCC2(C(=O)C1O3)C4(C)C", "note": "(stereo not given)", "growth inhibition": 23},
      {"smiles": "COc1ccc2ccc3cccnc3c2n1", "growth inhibition": 40.9},
      {"smiles": "Cc1cccc(-c2cc(=O)c3c(C)cc(C)nc3[nH]2)c1", "growth inhibition": 21.9},
      {"smiles": "C1CCCN(NC2=NCCO2)CC1", "growth inhibition": 7.3},
      {"smiles": "O=C(OC1CC2CCC1C2)c1cc([N+](=O)[O-])cc([N+](=O)[O-])c1", "note": "(stereo not given)", "growth inhibition": -9},
      {"smiles": "CC(=O)OC(c1ccccc1)C1(c2ccccc2)OCCO1", "note": "(stereo not given)", "growth inhibition": 5.75},
      {"smiles": "CC1C=CCCC1COC(=O)C(=O)OCC1CC=CCC1C", "note": "(stereo not given)", "growth inhibition": 28.1},
      {"smiles": "CCOC(=O)C/C(C)=N\\NC(N)=O", "growth inhibition": 44.8},
      {"smiles": "OC1(c2ccc(F)cc2)CCNCC1", "growth inhibition": 33.9},
      {"smiles": "COc1ccc(C2OC3=C(Nc4ccc([N+](=O)[O-])cc4N3)C2=O)cc1OC", "note": "(stereo not given)", "growth inhibition": -16.1},
      {"smiles": "COC(=O)C1(CCCCCBr)CCCCCCCCCCC1=O", "note": "(stereo not given)", "growth inhibition": 24.1},
      {"smiles": "Cc1ccc(S(=O)(=O)NC(C)C(=O)O)cc1", "note": "(stereo not given)", "growth inhibition": 4.9},
      {"smiles": "CCNc1cc2oc(=O)cc(C)c2cc1C", "growth inhibition": -11.4},
      {"smiles": "CCN(CC)C(C)(C)C(=O)/C=C/c1ccc(OC)cc1", "growth inhibition": -33.3},
      {"smiles": "CC(=Nc1ccccc1)NO", "growth inhibition": 3.7},
      {"smiles": "CN(C)c1ccc(C2(c3ccc(N(C)C)cc3)NNC(=O)c3ccccc32)cc1", "growth inhibition": 9.35},
      {"smiles": "O=C1NC(Cc2ccc(O)cc2)C(=O)N1c1ccccc1O", "note": "(stereo not given)", "growth inhibition": 5.35},
      {"smiles": "COC(C)CCOC(=O)c1ccccc1", "note": "(stereo not given)", "growth inhibition": -14.2},
      {"smiles": "Cc1nc(-n2nc(-c3ccccc3)cc2-c2ccccc2)sc1C(=O)/C=C/c1ccc(Cl)c(Cl)c1", "growth inhibition": 6.8},
      {"smiles": "O=C(O)C12CC3(C(=O)O)CC(C(=O)O)(CC(C(=O)O)(C1)C3=O)C2=O", "growth inhibition": -24.4},
      {"smiles": "CCC(SC(CC)(CC(C)C)C(N)=O)C(N)=O", "note": "(stereo not given)", "growth inhibition": 15.8},
      {"smiles": "O=C(NN=C1CCCCC1)c1ccccc1", "growth inhibition": -9.9},
      {"smiles": "Nc1ccc2c(c1)C(=O)N(OS(=O)(=O)c1ccccc1)C2=O", "growth inhibition": 41.2},
      {"smiles": "NC(=S)n1nc(-c2ccccc2)c(N=Nc2ccccc2[N+](=O)[O-])c1-c1ccccc1", "growth inhibition": -3.15}
    ]},
    {"experiment": "NCI Yeast Anticancer Drug Screen. Data for the cln2 rad14 strain (AID 165);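 note: 0% = growth equal to vehicle treated cultures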", "details": "S. cerevisiae cln2 rad14 strain, at 50.0 µM, hits give high values", "how_it_was_run": "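Growth of compound-exposed yeast (cln2 rad14 genotype) measured and expressed as inhibition relative to vehicle.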", "units": {"growth inhibition": "%"}, "values": [
      {"smiles": "Cc1oc2nc(N(C)C)nc(Cl)c2c1C", "growth inhibition": 12.5},
      {"smiles": "CCn1c2ccc([N+](=O)[O-])cc2c2c([N+](=O)[O-])c(NC=O)ccc21", "growth inhibition": 17.6},
      {"smiles": "O=C(Nc1ccc(S(=O)(=O)Nc2nccs2)cc1)c1cccnc1Nc1cccc(Cl)c1", "growth inhibition": 1.15},
      {"smiles": "COc1cc(CC(=O)O)ccc1O", "growth inhibition": -18.4},
      {"smiles": "O=C(Nc1ccc(I)cc1)c1ccc([N+](=O)[O-])cc1", "growth inhibition": -8.2},
      {"smiles": "CC1CN=C(N(C(=O)Nc2ccc(F)c(Cl)c2)c2ccccc2)S1", "note": "(stereo not given)", "growth inhibition": 25.4},
      {"smiles": "Cc1cc(CC(N)C(=O)O)ccc1O", "note": "(stereo not given)", "growth inhibition": -6.85},
      {"smiles": "Cc1cccc(NC(=S)NC2CCCCC2)c1", "growth inhibition": 12.7},
      {"smiles": "Cc1cccc2c1C1C(CC2=O)C(=O)c2ccccc2C1C", "note": "(stereo not given)", "growth inhibition": 8.9},
      {"smiles": "Nc1ccc2c(c1)Cc1cc(O)ccc1-2", "growth inhibition": 6.3},
      {"smiles": "CCCCS(=O)(=O)N(CCC)CCC", "growth inhibition": -18.1},
      {"smiles": "Cc1cc(C)c(C2CNCc3cc4c(cc32)CNCC4c2c(C)cc(C)cc2C)c(C)c1", "note": "(stereo not given)", "growth inhibition": -44.9},
      {"smiles": "N#Cc1nc(C(O)c2ccccc2)oc1N", "note": "(stereo not given)", "growth inhibition": 11.8},
      {"smiles": "C/C=C/c1ccc(OC(C)C(=O)c2ccc3c(c2)OCO3)c(OC)c1", "note": "(stereo not given)", "growth inhibition": -10.5},
      {"smiles": "NC1=Nc2ncccc2C(=O)NN1", "growth inhibition": 17.8},
      {"smiles": "CC1CC(=O)CC[C@@H]1OCc1ccccc1", "note": "(stereo not given in full)", "growth inhibition": 19.9},
      {"smiles": "COC(=O)C1=C(C(=O)OC)C23CC4CCC2(C(=O)C1O3)C4(C)C", "note": "(stereo not given)", "growth inhibition": 8.65},
      {"smiles": "COc1ccc2ccc3cccnc3c2n1", "growth inhibition": -2.35},
      {"smiles": "Cc1cccc(-c2cc(=O)c3c(C)cc(C)nc3[nH]2)c1", "growth inhibition": 24.8},
      {"smiles": "C1CCCN(NC2=NCCO2)CC1", "growth inhibition": 5.95},
      {"smiles": "O=C(OC1CC2CCC1C2)c1cc([N+](=O)[O-])cc([N+](=O)[O-])c1", "note": "(stereo not given)", "growth inhibition": -20.4},
      {"smiles": "CC(=O)OC(c1ccccc1)C1(c2ccccc2)OCCO1", "note": "(stereo not given)", "growth inhibition": -33},
      {"smiles": "CC1C=CCCC1COC(=O)C(=O)OCC1CC=CCC1C", "note": "(stereo not given)", "growth inhibition": 9.25},
      {"smiles": "CCOC(=O)C/C(C)=N\\NC(N)=O", "growth inhibition": 18.2},
      {"smiles": "OC1(c2ccc(F)cc2)CCNCC1", "growth inhibition": 20.4},
      {"smiles": "COc1ccc(C2OC3=C(Nc4ccc([N+](=O)[O-])cc4N3)C2=O)cc1OC", "note": "(stereo not given)", "growth inhibition": -3.7},
      {"smiles": "COC(=O)C1(CCCCCBr)CCCCCCCCCCC1=O", "note": "(stereo not given)", "growth inhibition": 12.7},
      {"smiles": "Cc1ccc(S(=O)(=O)NC(C)C(=O)O)cc1", "note": "(stereo not given)", "growth inhibition": 3.2},
      {"smiles": "CCNc1cc2oc(=O)cc(C)c2cc1C", "growth inhibition": 8.05},
      {"smiles": "CCN(CC)C(C)(C)C(=O)/C=C/c1ccc(OC)cc1", "growth inhibition": 12.7},
      {"smiles": "CC(=Nc1ccccc1)NO", "growth inhibition": 3.5},
      {"smiles": "CN(C)c1ccc(C2(c3ccc(N(C)C)cc3)NNC(=O)c3ccccc32)cc1", "growth inhibition": 12.7},
      {"smiles": "O=C1NC(Cc2ccc(O)cc2)C(=O)N1c1ccccc1O", "note": "(stereo not given)", "growth inhibition": 2.5},
      {"smiles": "COC(C)CCOC(=O)c1ccccc1", "note": "(stereo not given)", "growth inhibition": -29.7},
      {"smiles": "Cc1nc(-n2nc(-c3ccccc3)cc2-c2ccccc2)sc1C(=O)/C=C/c1ccc(Cl)c(Cl)c1", "growth inhibition": 21.1},
      {"smiles": "O=C(O)C12CC3(C(=O)O)CC(C(=O)O)(CC(C(=O)O)(C1)C3=O)C2=O", "growth inhibition": -4.15},
      {"smiles": "CCC(SC(CC)(CC(C)C)C(N)=O)C(N)=O", "note": "(stereo not given)", "growth inhibition": -53},
      {"smiles": "O=C(NN=C1CCCCC1)c1ccccc1", "growth inhibition": -25.8},
      {"smiles": "Nc1ccc2c(c1)C(=O)N(OS(=O)(=O)c1ccccc1)C2=O", "growth inhibition": 41},
      {"smiles": "NC(=S)n1nc(-c2ccccc2)c(N=Nc2ccccc2[N+](=O)[O-])c1-c1ccccc1", "growth inhibition": -35.6}
    ]}
  ]
}
